12 compounds from PubChem BioAssay (NCATS) can be followed below.

Results filed as inconclusive are left out. Values without a mark were called inactive. The call rests on the fitted dose curve; in most records, active means well fitted inhibition curve with a large enough effect; inconclusive means small, poorly fitted or top-dose-only effect; inactive means flat fitted curve, though single readings scatter.

The target of the experiment is Aldehyde dehydrogenase, mitochondrial (Homo sapiens) (UniProt P05091). As to the kind of experiment: qHTS for Inhibitors of the Aldehyde Dehydrogenase Family (ALDH2) Primary screen (AID 2061308).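 Further: plate controls were vehicle for no effect and reference inhibitor for full effect; nearly all actives have a fitted effect of over 55% in size.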 Conditions: ALDH2 enzyme inhibition qHTS, 1536-well; series mostly up to 56 µM; activity change, negative = inhibition: at the top concentration.
In the case of `CCN1C(=O)c2ccccc2C1Nc1ccc(OCCN2CCCCC2)cc1` (configuration not stated), the “activity change, negative = inhibition” value was 1.59%.

On to `CC(C)=CCC/C(C)=C/CO[C@@H]1O[C@H](CO)[C@@H](OC(=O)/C=C/c2ccc(O)cc2)[C@H](O[C@@H]2O[C@@H](C)[C@H](O)[C@@H](O)[C@H]2O)[C@H]1O`, for which the “activity change, negative = inhibition” value was 5.05% [at 16.9 µM].

As to `C[C@@H]1O[C@@H](O[C@H]2[C@H](O)[C@@H](O[C@@H]3O[C@H](CO)[C@@H](O)[C@H](O[C@@H]4O[C@H](CO)[C@@H](O)[C@H](O)[C@H]4O)[C@H]3O)[C@H](O[C@H]3CC[C@@]4(C)C(=CC[C@@H]5C4CC[C@@]4(C)C5C[C@@H]5OC6(CC[C@@](C)(CO[C@@H]7O[C@H](CO)[C@@H](O)[C@H](O)[C@H]7O)O6)[C@@H](C)[C@@H]54)C3)O[C@@H]2CO)[C@H](O)[C@H](O)[C@H]1O` (some centres not stated), the activity change, negative = inhibition was 9.58% [at 11.2 µM].

Consider `C=C1[C@H](OC(C)=O)[C@H]2[C@@H](OC(C)=O)[C@](C)(OC(C)=O)C[C@]2(OC(C)=O)C(=O)[C@H](C)/C=C/C(C)(C)C(=O)[C@H](OC(=O)C(C)C)[C@H]1OC(C)=O`, for which the “activity change, negative = inhibition” value is -6.18% [at 16.9 µM].

Regarding `C=C1CC[C@@H](O)[C@]2(C)C[C@H]3OC(=O)C(=C)[C@H]3CC12` (some centres not stated), the “activity change, negative = inhibition” value is 0.562%.

On to `C/C1=C\C[C@H](O[C@@H]2O[C@H](CO)[C@@H](O)[C@H](O)[C@H]2O)/C(C)=C/[C@H]2OC(=O)[C@H](C)[C@@H]2CC1`, for which the “activity change, negative = inhibition” value was -2.78% [at 28 µM].

Consider `C/C=C(/C)C(=O)O[C@H]1C[C@]2(C)O[C@@H]2[C@@H](OC(C)=O)[C@@]2(C)CC[C@@](O)(C(C)C)[C@H]12`, for which the “activity change, negative = inhibition” value is 6.29%.

Take `CC(=O)/C=C/C1(O)C(C)CC(O[C@@H]2O[C@H](CO)[C@@H](O)[C@H](O)[C@H]2O)CC1(C)C` (some centres not stated): the “activity change, negative = inhibition” value was 5.11% [at 28 µM].

Consider `CCN1C(C)(C)CC(Oc2ccc(C(=O)Nc3ccc(NC(=O)Nc4cc(C(C)(C)C)on4)cc3)nc2)CC1(C)C`, for which the “activity change, negative = inhibition” value is 7.05%.

As for `OC[C@H]1O[C@@H](Oc2cc(O)c3c(c2)O[C@@H](c2ccc(O)cc2)[C@H](O)C3)[C@H](O)[C@@H](O)[C@@H]1O`, the “activity change, negative = inhibition” value is -1.85% [at 28 µM].

Regarding `Cn1c(=O)c(F)c(Nc2ccc(I)cc2F)c2c(=O)n(CC(O)CO)cnc21` (configuration not stated), the “activity change, negative = inhibition” value is -4.06%.

Take `O=C(O)CCc1cc2ccoc2cc1O[C@@H]1O[C@H](CO)[C@@H](O)[C@H](O)[C@H]1O`: the “activity change, negative = inhibition” value is 7.7%.
